# Measurements from PubChem BioAssay AID720690 (Broad Institute, 2013).
# Results with a measured potency or affinity are listed apart. Values without a mark were called inactive.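 How the source made its calls: active means every repeat run showing a signal drop whose fitted half-maximal concentration is at most twice the top tested concentration; inconclusive means repeat runs disagree, or flat partial drop, or poor fit; inactive means the rest.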
# Assay: general mammalian cell viability loss – activator set, cherry-pick, cytotoxicity control for miR-122 modulator project, dose response (AID 720690);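 further: 0% = neutral control wells and -100% = MG132 cytotoxic control wells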
# Conditions: HEK293T viability, CellTiter-Glo luminescence, 48 h; series mostly up to 26 µM; activity change, negative = cytotoxicity: at the top concentration
row,Compound,"activity change, negative = cytotoxicity"
1,COc1cccc(-c2csc(N3CCN(CC(=O)Nc4ccc5c(c4)OCO5)CC3)n2)c1,5.74%
2,CCCNC(=O)C[C@H]1CC[C@@H]2[C@@H](COc3ccc(NC(=O)c4ccc(C(F)(F)F)cc4)cc3C(=O)N2C)O1,-43.4%
3,Cc1ccc(S(=O)(=O)NCCCNS(C)(=O)=O)cc1,7.67%
4,CC(=O)N1[C@H](CO)[C@@H](c2ccccc2)[C@H]1CN(C)C(=O)CN1CCOCC1,-3.31%
